# Data taken from PubChem BioAssay AID743366 (National Center for Advancing Translational Sciences (NCATS), 2014).
# Assay: qHTS profiling of inhibitors of Plasmodium falciparum (HB3) proliferation (acoustic dispense)
# Conditions: P. falciparum HB3 in erythrocytes, SYBR Green, 72 h; at 49.8 µM (top of the series) unless noted
# From the text: Plasmodium falciparum is a virulent malarial parasite that kills 1-2 million people worldwide each year. Transmitted by mosquitoes, the sporozoite form of the parasite enters the blood stream to infect hepatocytes, where they become merozoites that infect red blood cells (erythrocytes). Within erythrocytes, merozoites begin a […] cycle of growth and division, after which the parasite is released to infect new red blood cells. Gametocytes, which form within erythrocytes as well, circulate in the bloodstream and are ingested by the mosquito, thereby completing the life cycle. To profile malarial isolates for differential chemical responses and to identify inhibitors of malarial growth, an assay that measures P. falciparum growth and replication within erythrocytes was employed. This assay uses a DNA binding fluorescent dye (SYBR Green) to detect parasite DNA following cell lysis. Because mature erythrocytes lack DNA, only Plasmodium-derived DNA is detected.
# The SYBR Green viability assay was adapted from a method described previously (Plouffe et al., 2008). For screening 3 ul culture medium was dispensed into 1536 well black clear bottom plates (Aurora Biotechnologies) using a Multidrop Combi (Thermo Fisher Scientific Inc.), 23 nL of compounds in DMSO were added by an acoustic dispenser (EDC Biosystems), and 5 ul of erythrocytes infected with P. falciparum (0.3% parasitemia, 2.5% hematocrit final concentration) were added. The plates were incubated at 37 C in a humidified incubator in 5% CO2 for 72 h, and 2 ul lysis buffer (20 mM Tris HCl, 10 mM EDTA, 0.16% saponin, 1.6% triton X, 10X SYBR Green I supplied as 10,000X […] by Invitrogen) was added to each well. The plates were mixed for 25 sec with gentle shaking and incubated overnight at room temperature in the dark. The following morning, fluorescence intensity at 485(14) nm excitation and 535(25) nm emission wavelengths was measured on an EnVision (Perkin Elmer) plate reader. Plate reads were normalized relative to the control inhibitor (0.29 uM artemisinin) and vehicle (DMSO) wells present on each plate and then corrected by an algorithm using vehicle-only control plates at the beginning and end of the compound plate stack.
row,SMILES,"activity (normalised, proliferation)"
1,CCC[C@H](Nc1nc(-c2ccc(NC(=O)NCC)c(OC)c2)ncc1C)c1cccnc1,-0.168%
2,CN(Cc1cnc2nc(N)nc(N)c2n1)c1ccc(C(=O)N[C@@H](CCC(=O)O)C(=O)O)cc1,0.621%
3,COc1cc([C@@H]2c3cc4c(cc3[C@@H](O[C@@H]3O[C@@H]5CO[C@@H](c6cccs6)O[C@@H]5[C@H](O)[C@@H]3O)[C@H]3COC(=O)[C@H]23)OCO4)cc(OC)c1O,-0.0351%
4,C=C[C@@H]1CN2CCC1C[C@@H]2C(O)c1ccnc2ccc(OC)cc12 (stereo not given in full),1.73%
5,C=CCn1c(=O)c2cnc(Nc3ccc(N4CCN(C)CC4)cc3)nc2n1-c1cccc(C(C)(C)O)n1,-0.406%
6,C#Cc1cccc(Nc2ncnc3cc(OC)c(OCCCCCCC(=O)NO)cc23)c1,-0.996%
7,CC(C)Oc1cc(Nc2nc(N[C@@H](C)c3ccc(F)cn3)ncc2Cl)[nH]n1,2.89%
8,COc1ccc2cc3[n+](cc2c1OC)CCc1cc2c(cc1-3)OCO2,-1.06%
9,C[C@H]1c2cccc(O)c2C(O)=C2C(=O)[C@]3(O)C(O)=C(C(N)=O)C(=O)[C@@H](N(C)C)[C@@H]3[C@@H](O)[C@@H]21,2.34%
10,COc1cc2c(Oc3ccc(NC(=O)C4(C(=O)Nc5ccc(F)cc5)CC4)cc3F)ccnc2cc1OCCCN1CCOCC1,17.9%
11,COc1ccc(-c2ccc3ncc4c(c3c2)n(-c2ccc(N3CCNCC3)c(C(F)(F)F)c2)c(=O)n4C)cn1,5.42%
12,C=C[C@@H]1CN2CC[C@@H]1C[C@H]2[C@H](O)c1ccnc2ccc(OC)cc12,0.317%
13,Nc1cccc(-c2csc(NC(=O)CCCCCCC(=O)NO)n2)c1,-0.958%
14,CC[C@H]1OC(=O)[C@H](C)[C@@H](O[C@H]2C[C@@](C)(OC)[C@@H](O)[C@H](C)O2)[C@H](C)[C@@H](O[C@@H]2O[C@H](C)C[C@H](N(C)C)[C@@H]2O)[C@](C)(O)C[C@@H](C)CN(C)[C@H](C)[C@@H](O)[C@]1(C)O,-0.367%
15,CCCCCCCCCCOc1cc2c(=O)c(C(=O)OCC)c[nH]c2cc1OCC,-0.332%
16,CC[C@H]1CN2CCc3cc(OC)c(OC)cc3[C@H]2C[C@@H]1C[C@@H]1NCCc2cc(OC)c(OC)cc21,-0.337%
17,CCS(=O)(=O)Nc1ccc2[nH]c(O)c(C(=Nc3ccc(CN4CCCCC4)cc3)c3ccccc3)c2c1,-1.43%
18,Cn1c2ccccc2c2c3c(c4c5ccccc5n(CCC#N)c4c21)CNC3=O,106%
19,CC[C@H]1OC(=O)[C@H](C)C(=O)[C@H](C)[C@@H](O[C@H]2O[C@H](C)C[C@H](N(C)C)[C@@H]2O)[C@](C)(OC)C[C@@H](C)C(=O)[C@H](C)[C@H]2N(CCCCn3cnc(-c4cccnc4)c3)C(=O)O[C@]12C,5.95%
20,Cc1cn(-c2cc(NC(=O)c3ccc(C)c(Nc4nccc(-c5cccnc5)n4)c3)cc(C(F)(F)F)c2)cn1,1.32%

row,SMILES,"activity (normalised, proliferation)"
1,CO[C@H]1C=CC=C(C)C(=O)NC2=CC(=O)C(NCCN(C)C)=C(C[C@@H](C)C[C@H](OC)[C@@H](O)[C@@H](C)C=C(C)[C@@H]1OC(N)=O)C2=O,-0.262%
2,CN([C@@H](Cc1ccc(OS(=O)(=O)c2cccc3cnccc23)cc1)C(=O)N1CCN(c2ccccc2)CC1)S(=O)(=O)c1cccc2cnccc12,0.0465%
3,CCCCN(CCCC)CC(O)c1cc(Cl)cc2c1-c1ccc(Cl)cc1C2=Cc1ccc(Cl)cc1 (stereo not given),-1.5%
4,CO[C@H]1O[C@@H]2O[C@@]3(C)CC[C@@H]4[C@@H](C)CC[C@@H]([C@H]1C)[C@@]24OO3,-0.929%
5,CCNC(=O)c1noc(-c2cc(C(C)C)c(O)cc2O)c1-c1ccc(CN2CCOCC2)cc1,117%
6,COCCn1c2c([n+](Cc3cnccn3)c1C)C(=O)c1ccccc1C2=O,-1.3%
7,COc1ccc2nc3cc(Cl)ccc3c(Nc3cc(CN4CCCC4)c(O)c(CN4CCCC4)c3)c2n1,-3.23%
8,CC[C@@]1(O)C[C@H](O[C@H]2C[C@H](N(C)C)[C@H](O[C@H]3C[C@H](O)[C@H](O[C@H]4CCC(=O)[C@H](C)O4)[C@H](C)O3)[C@H](C)O2)c2c(cc3c(c2O)C(=O)c2c(O)cccc2C3=O)[C@@H]1C(=O)OC,-2.68%
9,FC(F)c1nc2ccccc2n1-c1nc(N2CCOCC2)nc(N2CCOCC2)n1,25.3%
10,C[C@@H](Oc1ccc2[nH]nc(C=Cc3cnn(CCO)c3)c2c1)c1c(Cl)cncc1Cl,1.95%
11,CC1(CN2CCC(n3c(=O)[nH]c4ccccc43)CC2)OCc2ccccc2-n2cccc21 (stereo not given),24.8%
12,CCN(CC)CCCC(C)Nc1ccnc2cc(Cl)ccc12 (stereo not given),-0.388%
13,Cn1cc(CNCC2CCN(c3ncc(C(=O)NO)cn3)CC2)c2ccccc21,-0.786%
14,COC(=O)c1ccc2c(C(=Nc3ccc(N(C)C(=O)CN4CCN(C)CC4)cc3)c3ccccc3)c(O)[nH]c2c1,35.3%
15,CCCC[C@@H]1C[C@@H](C(=O)NC([C@H](C)Cl)[C@H]2O[C@H](S)[C@H](O)[C@@H](O)[C@@H]2O)N(C)C1 (stereo not given in full),3.44%
16,CN(C)c1ccc2nc3ccc(=[N+](C)C)cc-3sc2c1,19.1%
17,Cc1ccc([N+](=O)[O-])cc1S(=O)(=O)N(C)N=Cc1cnc2ccc(Br)cn12,13.3%
18,Clc1ccc2c(N3CCN(CCCN4CCN(c5ccnc6cc(Cl)ccc56)CC4)CC3)ccnc2c1,-2.19% [at 23.2 µM]
19,Cc1cnc(Nc2ccc(CN3CCOCC3)cc2)nc1Nc1cccc(S(=O)(=O)NC(C)(C)C)c1,0.609%
20,CCC(=O)N1CCN(c2ccc(-n3c(=O)ccc4cnc5ccc(-c6cnc7ccccc7c6)cc5c43)cc2C(F)(F)F)CC1,0.244%
